# Reference: ChEMBL document CHEMBL3433997, “St. Jude Leishmania screening dataset” (2016)
# Assays:
# Type in all cases: functional
# [1] = biological target: Solute carrier family 2, facilitated glucose transporter member 1 (Homo sapiens) (UniProt P11166); experiment: ST_JUDE_LEISH: Cytotoxicity at 2uM final concentration against transgenic Leishmania Mexicana promastigotes LmGLUT1 that are glucose transport deficient and complemented with the human glucose transporter GLUT1. Activity is measured by DNA content using SYBR green in vitro
# Sequence of Solute carrier family 2, facilitated glucose transporter member 1 (Homo sapiens) (P11166 whole entry): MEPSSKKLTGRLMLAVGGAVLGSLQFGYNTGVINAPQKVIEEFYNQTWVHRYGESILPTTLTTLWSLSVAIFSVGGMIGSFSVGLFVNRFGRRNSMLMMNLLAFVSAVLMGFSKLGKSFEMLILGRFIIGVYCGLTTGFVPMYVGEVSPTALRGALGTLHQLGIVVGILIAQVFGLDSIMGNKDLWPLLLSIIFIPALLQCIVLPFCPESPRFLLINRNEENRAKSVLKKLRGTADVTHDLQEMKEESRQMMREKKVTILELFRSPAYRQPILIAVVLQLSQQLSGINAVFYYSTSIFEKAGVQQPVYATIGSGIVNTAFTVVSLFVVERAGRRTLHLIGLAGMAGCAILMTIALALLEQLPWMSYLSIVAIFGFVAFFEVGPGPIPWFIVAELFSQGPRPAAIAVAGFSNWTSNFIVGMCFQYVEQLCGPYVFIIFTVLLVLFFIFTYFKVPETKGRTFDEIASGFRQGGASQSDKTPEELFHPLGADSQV
# [2] = biological target: Hexose transporter 1 (Plasmodium falciparum) (UniProt O97467); experiment: ST_JUDE_LEISH: Cytotoxicity at 2uM final concentration against transgenic Leishmania Mexicana promastigotes LmPfHT that are glucose transport deficient and complemented with the Plasmodium falciparum hexose transporter. Activity is measured by DNA content using SYBR green in vitro
# [3] = biological target: Glucose transporter (Leishmania mexicana) (UniProt O61059); experiment: ST_JUDE_LEISH: Cytotoxicity at 2uM final concentration against transgenic Leishmania Mexicana promastigotes LmGT2 that are glucose transport deficient and complemented with the L. Mexicana glucose transporter 2. Activity is measured by DNA content using SYBR green in vitro
Compound,inhibition [1],inhibition [2],inhibition [3]
COC(=O)c1sc(-c2ccc(Cl)cc2)cc1N(CCCN1CCC(N2CCCCC2)CC1)S(=O)(=O)c1ccc(C)cc1,23.5%,11.2%,9.1%
CCN1CCC(N(Cc2ccc(-c3ccc(C(F)(F)F)cc3)cc2)C(=O)Cn2c(CCc3cccc(F)c3F)cc(=O)c3ccccc32)CC1,-0.63%,-0.01%,-2.06%
CCCCNc1cc(NCCCC)c2c(n1)[nH]c1ccccc12,18.4%,16.6%,4.43%
CC(C)CNC(=O)CN1C(=O)C(c2ccccc2)(c2ccccc2)N=C1N,4.76%,4.66%,2.29%
Oc1ccc(CCNCCCCCCNCCc2ccc(Cl)cc2)c(Cl)c1O,-2.47%,-4.06%,-1.17%
CC[C@H](C)CNC(=O)c1cncc(-c2cccc(CN3CCC(N4CCCC4)CC3)c2)c1,-3.12%,2.1%,-0.34%
CC(C)c1ccc(NC(=O)Nc2ccc(Cn3ncc(N4CCCNCC4)c(Cl)c3=O)cc2)cc1,1.52%,1.29%,-0.56%
Cc1sc2ncnc(Sc3nc4ccccc4[nH]3)c2c1C,5.47%,8.07%,3.58%
CCN1CCN(c2cc(C)c3cc(NC(=O)c4cccc(OC)c4)ccc3n2)CC1,15.2%,15.3%,13.7%
Cc1cc(N2CCNCC2)c2cc(NC(=O)Nc3ccc(Cl)c(Cl)c3)ccc2n1,3.19%,3.7%,3.64%
c1cc(CN2CCCCC2)cc(-c2ccc(-c3nc4ccccc4[nH]3)s2)c1,4.86%,1.16%,-0.82%
O=C(Cc1ccccc1)NC(Nc1ccc([N+](=O)[O-])cc1)C(Cl)(Cl)Cl (stereo unspecified),-0.19%,1.43%,0.18%
O=C(NCCNc1nc(NCCNC(=O)Nc2ccccc2)c2ccc(=O)n(-c3c(F)cccc3F)c2n1)Nc1ccccc1,2.75%,1.99%,-0.37%
COc1ccc(S(=O)(=O)N2CCCC(C)C2)cc1N1CCN(C(=O)c2ccc([N+](=O)[O-])o2)CC1 (stereo unspecified),1.83%,0.28%,0.09%
CC1(C)NC(N)=NC(=N)N1OCc1cc(Cl)c(Cl)cc1CON1C(=N)N=C(N)NC1(C)C,3.89%,2.37%,0.54%
COc1cccc(CCNc2nc(NCc3ccccc3)c3cc(OC)c(OC)cc3n2)c1,7.51%,5.93%,1.86%
Cc1ccc(C)c(NC(=O)NCCNc2ccnc(Nc3ccc(F)cc3)n2)c1,17%,13.1%,6.47%
CN(C)c1cc2c(Nc3ccc4nc(Cc5ccccc5)[nH]c4c3)ncnc2cn1,4.02%,5.87%,2.46%
CC(C)(C)c1ccc2[nH]c(-c3ccc(/C=C/C(=O)NC4CCN(Cc5ccccc5)CC4)cc3)nc2c1,9.73%,10.5%,7.5%
CC(C)CCN1CCC(Oc2ccc(NC(=O)c3ccco3)cc2Cl)CC1,7.85%,9.84%,5.26%
CCn1cc(CN2CCCC(C(=O)Nc3ccc(-c4nc5ccccc5[nH]4)cc3)C2)c(C)n1 (stereo unspecified),3.61%,4.26%,3.25%
CN1CCCN(Cc2ccc(-c3cccc(NC(=O)c4cccc(F)c4)c3)cc2)CC1,12.9%,9.38%,7.57%
COc1ccccc1C1CCN(CCCCNC(=O)c2ccc(/C=C/c3cc(Cl)cc(Cl)c3)cc2)CC1,2.68%,2.81%,1.77%
Cc1nc(NC(=N)N)nc2ccc(C(C)(C)C)cc12,0.73%,0.81%,1.22%

Compound,inhibition [1],inhibition [2],inhibition [3]
O=C(c1ccco1)N1CCN(c2nc(-c3ccc(Cl)cc3)nc3ccccc23)CC1,6.35%,1.81%,4.42%
CS(=O)(=O)c1ccc(CCNCc2ccc(-c3ccc(CNC4Cc5ccccc5C4)cc3)nc2)cc1,-0.55%,-0.45%,2.3%
CN(CCN)Cc1cccc(-c2cccc(-c3nc4cc(F)ccc4[nH]3)c2)c1,1.11%,1.79%,-1.76%
Cc1n[nH]c2cc(Nc3ccnc(Nc4ccc(CN5CCOCC5)cc4)n3)ccc12,12.7%,9.89%,14.2%
Cc1cc(C(F)(F)F)cc(-n2ncc(-c3ccc(C(=O)NCCNCc4ccccc4)cc3)c2N)n1,0.77%,1.46%,-0.24%
CNC(=O)c1cnc(Nc2ccc(N3CCN(C)CC3)cc2)nc1Nc1cccc(OC)c1,3.74%,2.74%,5.02%
OCCN1CCN(Cc2ccc(-c3ccc(-c4nc5cc(C(F)(F)F)ccc5[nH]4)s3)cc2)CC1,5.47%,4.05%,4.01%
COc1ccc2[nH]ccc(=NN=Cc3cccnc3)c2c1,1.08%,-2.41%,1.2%
NC1CCN(Cc2ccc(-c3ccc(-c4nc5ccccc5[nH]4)cc3)cc2)C1 (stereo unspecified),12.9%,10.4%,5.07%
COc1ccc(Br)cc1C1C2C(=O)N(c3ccc(Br)cc3)C(=O)C2C2(C(=O)O)CC(OCc3ccccc3)CN12 (stereo unspecified),12.4%,12%,10.2%
O=C(NCc1ccc(F)cc1)Nc1ccc(-c2ccc(-c3nc4ccccc4[nH]3)cc2)cc1,1.28%,-0.46%,0.75%
O=S(=O)(NCCN1CCCC1)c1cccc(-c2ccc(CNCc3ccccc3)cc2)c1,5.11%,2.05%,2.83%
O=[N+]([O-])c1cc(C(c2ccc(O)c([N+](=O)[O-])c2)C(Cl)(Cl)Cl)ccc1O,9.43%,9.85%,7.92%
CCCCC(=O)NC(c1cccs1)c1cc(Cl)c2cccnc2c1O (stereo unspecified),8.63%,8.32%,5.17%
O=S(=O)(Nc1cccc(F)c1CNCc1ccccn1)c1ccc(Cl)c(Cl)c1,-1.4%,0.71%,-2.5%
O=C(O)CCCN1CCCC(=C(c2ccccc2)c2ccccc2)C1,3.04%,3.64%,4.81%
COc1ccc2nccc([C@@H](O)CN3CCC(NCCNc4ccccn4)CC3)c2c1,8.79%,9.69%,6.24%
Oc1ccc2[nH]c(-c3cccc(F)c3)nc2c1CN1CCC(N2CCCC2)CC1,3.47%,3.65%,4.9%
Cc1cc2nc(-c3ccc(C(=O)NCc4ccc(Cl)c(Cl)c4)cc3)[nH]c2cc1C,4.77%,4.64%,2.9%
O=C(NCCCCN1CCC(O)(c2ccc(Cl)cc2)CC1)c1ccc(Br)cc1,4.03%,2.65%,4.04%
CN1CCOc2ccc(Nc3nnc(-c4cccc(-c5cccnc5)c4)o3)cc2C1,3.12%,2.67%,1.35%
COc1ccc(C(=O)Nc2ccc(Cl)cc2C(=O)Nc2ccncc2)cc1,4.33%,3.94%,-0.77%
O=C(/C=C/C=C/c1ccc(Cl)c(Cl)c1)NCCCCCN1CCCC2CCCCC21 (stereo unspecified),13.3%,12.3%,13.2%
COc1ccc(NC(=O)c2ccc(-c3cc(NC(=O)c4ccnc(N5CCCC5)c4)ccc3C)s2)cc1N1CCN(C)CC1,-1.75%,0.73%,-1.93%

Compound,inhibition [1],inhibition [2],inhibition [3]
Cc1cnc(C(=O)Nc2cccc(-c3csc(-c4nc5ccccc5[nH]4)c3)c2)cn1,5.41%,1.2%,3.93%
Cc1nc(-c2ccc(C(F)(F)F)cn2)sc1C(=O)N1CCc2cc3nccc(N4CCN5CCC[C@H]5C4)c3cc21,7.49%,5.35%,0.8%
CC(C)Nc1nc(NCCc2c[nH]cn2)nc(NCc2cccc3ccccc23)n1,-1.11%,-0.07%,-2.34%
CC(C)CC(=O)N1CCNC[C@@H]1C(=O)NCCSCc1c(F)cccc1Cl,3.36%,5.07%,4.3%
N=C(N)NN=Cc1ccc2ccc3ccccc3c2c1,5.52%,7.75%,4.14%
O=C(Nc1nc(-c2ccccn2)cs1)c1ccccc1COc1ccccc1,-2.49%,1.21%,-1.57%
COc1ccccc1NC(=O)Nc1cccc(-c2cccc(-c3nc4cccc(C)c4[nH]3)c2)c1,-1.43%,0.52%,-1.31%
CCCCCN1CCCC1CNS(=O)(=O)c1ccc(C(=O)Nc2ccc(C(F)(F)F)cc2)cc1 (stereo unspecified),4.05%,3.41%,1.09%
COc1cc2c(cc1C(F)(F)F)N(C(=O)Nc1cccc(-c3ccc(CN(C)C)cc3)c1)CC2,22.1%,10.2%,44%
Cc1nc(-c2cccc3c(NC(=O)Nc4ccc5nccc(N6CCN(C)CC6)c5c4)cccc23)no1,4.28%,4.25%,6.65%
Cc1ccc2cc(C3NC(=O)c4ccccc4N3)c(Cl)nc2c1 (stereo unspecified),18.9%,16.3%,14.9%
O=C(/C=C/c1ccc(F)c(Br)c1)NCCCCCN1CCC(c2c[nH]c3ccccc23)CC1,1.88%,0.52%,-1.08%
CCc1c[nH]c2c(N3CCCC3=O)cc(C(=O)N[C@@H](Cc3ccccc3)[C@H](O)CNC(C)(C)c3cccc(OC)c3)cc12,-0.15%,1.3%,1.9%
CSc1ccc(C=CC(=O)NC(=O)c2ccccc2O)cc1,1.32%,2.44%,1.41%
O=C(Nc1ccc(Cl)cc1)Nc1ccc(Cn2ncc(N3CCCNCC3)c(Cl)c2=O)cc1,2.02%,5.96%,2.56%
CCc1c(CCNCCCCCCNCCc2ccc(OC)c(OC)c2C)ccc(OC)c1OC,10.2%,9.23%,12.1%
Fc1cccc2sc(Nc3nc(-c4ccccn4)cs3)nc12,1.42%,0.63%,-5.6%
CC(=O)N(C)C1CCN(Cc2ccc(-c3ccc(-c4nc5cc(F)ccc5[nH]4)s3)cc2)C1 (stereo unspecified),8.07%,5.96%,6.2%
Cc1[nH]c(C)c(-c2ccc(OCc3cccc(C(F)(F)F)c3)nc2)c(=O)c1Br,44.5%,64.4%,35%
O=C(/C=C/c1ccc(Cl)c(Cl)c1)NC1CCN(CCNC(=O)c2cccc(Cl)c2)CC1,4.41%,3.11%,2.53%
O=C(NCCc1ccccc1)N(Cc1ccccc1-c1ccc(CNCCc2ccccc2)cc1)C1CCN(Cc2ccccc2)CC1,7.2%,8.75%,3.55%
COc1ccc2nc(NC(N)=NC(=O)Nc3ccccc3)nc(C)c2c1,2.55%,2.15%,0.15%
COc1ccc(Nc2nccc(N3CCC(NC(=O)c4cccc(C#N)c4)C3)n2)cc1 (stereo unspecified),2.52%,4.34%,3.91%
O=C(NCCCCN1CCN(CC=Cc2ccccc2)CC1)c1ccc(NC(=O)c2cc(Cl)cc(Cl)c2)cc1,-0.99%,-0.05%,-0.79%
